Bioassay records as filed in PubChem.
Rows were chosen to be rich in hits. Some 2.5% of all compounds tested hit in one or more screens of this group.
NSD2 HMT inh: blocks human histone methyltransferase NSD2. inhibition, % at 12.5 µM. actives 0.54% (n = 310,000). O96028. NSD2 peptide methylation, AlphaScreen, 120 min; in the data active = inhibition above about 50%
rRNA inh HTS: selective bacterial rRNA inhibition in E. coli; E. coli WT GFP vs humanized-ribosome RFP mutants, fluorescence, 24 h; hits give low values; DMSO median 0, no signal -100; GFP signal change (wild-type ribosome), % (concentration not given with the values); actives 1.6% (n = 350,000);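 active = significant combined selectivity score with lowered wild-type GFP, culture density cut under 30%, mutant RFP and density less affected; inactive = any of these conditions unmet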
AF4-AF9 inh: MLL-AF4/AF9 protein interaction inhibition | AlphaScreen, biotin-AF4 peptide binding to FLAG-AF9 | actives 0.47% (n = 350,000) | P42568 | AID 651704 | inhibition, % at 10 µM;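 active = every replicate reaching a set inhibition limit, whatever the replicate mean, cut at about 25% in these data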;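 also: 0% = plate neutral control median and 100% = total signal loss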
CASP6 VEID inh: blocks human caspase-6 cleavage activity | P55212 | purified caspase-6, Z-VEID-R110 cleavage fluorescence | inhibition, % at 12.5 µM | actives 0.53% (n = 350,000) | AID 686996;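 active = mean inhibition across replicates at least about 35%, with every replicate also reaching that limit, limit read from the data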;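 also: 0% = median of neutral control wells and 100% = no fluorescence left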
Target sequence (P55212 24-179 limits assumed): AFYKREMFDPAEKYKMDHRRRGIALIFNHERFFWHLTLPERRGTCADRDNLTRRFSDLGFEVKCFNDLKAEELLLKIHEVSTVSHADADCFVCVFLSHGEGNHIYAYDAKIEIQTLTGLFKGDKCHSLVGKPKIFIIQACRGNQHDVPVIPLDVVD
Target sequence (P55212 194-293 limits assumed): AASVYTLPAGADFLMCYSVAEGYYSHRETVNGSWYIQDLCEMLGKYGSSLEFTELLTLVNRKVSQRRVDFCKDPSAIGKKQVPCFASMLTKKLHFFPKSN
RAD52 inh: blocks human RAD52 DNA annealing; P43351; recombinant RAD52 DNA annealing, FRET fluorescence; inhibition, % at 18.7 µM; actives 0.46% (n = 360,000);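 active = every replicate showing at least 50% inhibition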
* = called active by the depositor; . = not tested or not shown; ! = repeats disagree.

SMILES	NSD2 HMT inh	rRNA inh HTS	AF4-AF9 inh	CASP6 VEID inh	RAD52 inh
Cc1ccc2nc(N/N=C/c3ccco3)cc(C)c2c1	5.7	-20.1*	7.5	1.6	-12.7
CN(c1ccccc1)S(=O)(=O)c1ccc(Cl)c(C(=O)OCC(=O)c2c(N)n(C)c(=O)n(C)c2=O)c1	1.0	-21.1*	3.1	2.1	-21.6
CC(=O)N1[C@@H]2c3cccc(=O)n3C[C@H]1[C@H](CO)[C@H]2C(=O)NCC1CCCCC1	.	2.1	0.2	-2.1	63.3*
CN(C)C(=O)C[C@H]1CC[C@H]2[C@@H](COC[C@H](O)CN2C(=O)c2ccncc2)O1	.	8.1	-0.4	-0.9	-9.1
C[C@@H]1CN([C@@H](C)CO)C(=O)c2cc(-c3cncnc3)cnc2O[C@H]1CN(C)C(=O)Cc1ccccn1	.	9.4	-0.3	-2.8	3.8
CC(C)NC(=O)N(C)C[C@H]1OCc2ccccc2-c2ccccc2C(=O)N([C@H](C)CO)C[C@@H]1C	.	2.7	.	.	.
COc1ccc2nc3cc([N+](=O)[O-])ccc3c(NNc3ccc([N+](=O)[O-])cc3)c2c1	-0.4	-18.5*	1.4	-0.1	-15.3
O=C(Nc1ccc(F)cc1F)Nc1sccc1-c1nc2ccccc2s1	-5.2	-21.6*	-5.6	-0.5	-11.9
COc1ccc(NC(=O)Nc2ccc3c(c2)[C@@H]2C[C@H](CC(=O)N4CCOCC4)O[C@H](CO)[C@@H]2O3)cc1	.	-0.9	.	.	.
O=C1c2ccccc2-c2ccc(C(=O)N3CCCCC3)cc21	-3.4	-24.6*	4.2	0.6	-11.8
COc1c(O)cc2oc(-c3ccc(O)cc3)cc(=O)c2c1O	.	-32.7	5.3	3.8	5.8
COC(=O)CN1C(=S)N(Cc2ccccc2)C(=O)C1CC(=O)Nc1ccc(OC)cc1 (centres undefined)	-1.4	.	.	.	.
CC=Cc1ccc2n(c1=O)C[C@H]1[C@H](CO)[C@@H](C(=O)NCC3CC3)[C@@H]2N1Cc1ccncc1 (mixture of isomers)	.	3.3	-2.3	2.1	-4.3
O=Cc1c(-c2ccc(Cl)cc2)oc2ccc(O)cc12	-0.5	-30.2*	-1.2	6.8	-10.7
CC1(CCc2ccccc2)NC(=O)N(CC(=O)Nc2ccc(S(N)(=O)=O)cc2)C1=O (centres undefined)	-1.2	7.5	-1.8	0.1	-15.8
CC(C)COCc1ccc(O)c2ncccc12	-3.6	-35.2*	-2.5	-1.5	-1.7
C[C@@H]1CN([C@@H](C)CO)C(=O)c2cc(NC(=O)c3ccncc3)ccc2O[C@@H]1CN(C)Cc1ccc(Oc2ccccc2)cc1	.	-4.9	11.8	-1.6	-19.8
C[C@@H]1CN([C@H](C)CO)C(=O)c2cc(C3=CCCC3)cnc2O[C@@H]1CN(C)C(=O)Nc1cccc(F)c1	.	-1.6	1.6	6.8	-6.9
CCN1CCN(C2=C(NS(=O)(=O)c3ccc(NC(C)=O)cc3)C(=O)c3ccccc3C2=O)CC1	26.5	-2.5	4.5	47.7*	-16.3
C=CCn1c(COc2cccc(C)c2)nnc1SCn1nnc2ccccc2c1=O	-0.9	-42.6*	5.6	-1.3	-10.0
CC(C)CNC(=O)C1(C)CCCCCN1C(=O)c1cccnc1 (centres undefined)	1.5	6.4	2.3	55.6*	4.1
COc1ccc2c3c(n(C)c2c1)[C@@H](CO)N(Cc1ccccc1)CC31CCN(C)CC1	.	0.9	8.3	.	.
COc1ccc(-c2ccc3c(c2)[C@@H]2[C@@H](CCN2C(=O)C2CCCC2)[C@H](CO)N3C)cc1	.	-17.1	35.1*	1.9	24.0
Cc1ccc(C(=O)Nc2sc3c(c2C(=O)O)CCCC3)o1	-2.4	-25.4*	-1.3	3.4	-7.5
CCOC(=O)C1=C(C)NC(=O)NC1c1ccco1 (centres undefined)	4.6	12.7	2.2	46.4*	-12.2
SMILES	NSD2 HMT inh	rRNA inh HTS	AF4-AF9 inh	CASP6 VEID inh	RAD52 inh
Cc1ccc2nc(/C(C#N)=C/c3ccccc3C(=O)O)[nH]c2c1	5.2	-0.2	1.3	9.2	-33.9
NNC(=O)c1[nH]c2ccc(Br)cc2c1-c1ccccc1	2.8	-25.7*	-6.3	0.8	-21.3
CC1Cc2ccccc2N1C(=O)COC(=O)c1cc(Br)ccc1O (centres undefined)	-2.1	9.6	-0.8	2.9	-10.3
Cc1[nH]c2ccccc2c1CN1CCC(Cc2ccccc2)CC1	11.1	-42.3*	19.2	0.4	1.3
Cc1ccc(-c2cnc3c(c2)C(=O)N([C@H](C)CO)C[C@@H](C)[C@@H](CN(C)C(=O)c2cccnc2)O3)cc1	.	4.4	-7.3	1.3	-17.4
CC1(CCc2ccccc2)NC(=O)N(CC(=O)Nc2ccc(OC(F)F)cc2)C1=O (centres undefined)	2.0	-28.8*	1.5	1.2	-9.0
COc1ccc(S(=O)(=O)N2CCC(O)(c3ccc(Cl)cc3)CC2)cc1	-1.6	.	.	.	.
O=C(c1ccccc1)c1nccn1-c1ccc(Cl)nn1	1.0	-36.2*	5.4	3.5	-8.7
C[C@H](CO)N1C[C@H](C)[C@H](CN(C)Cc2cccc3c2OCCCO3)OCc2cn(nn2)CCCC1=O	.	2.0	-0.8	-8.4	7.0
O=C(c1cccs1)N1CCN(c2nnc(-c3ccccc3)c3ccccc23)CC1	3.2	-28.1*	-1.6	4.8	-19.0
CO[C@@H]1CN(C)C(=O)c2ccc(NC(=O)c3ccccc3)cc2OC[C@H](C)N(C(=O)CN(C)C)C[C@@H]1C	.	-1.1	-5.1	2.1	0.5
OCCN1CCN(c2cc(-c3ccc4ccccc4c3)nc3ccnn23)CC1	-3.6	-8.3	-1.5	-0.6	31.9
CCn1c(SCc2ccc(Cl)cc2)nc2nc3c(cc2c1=O)CCCC3	-2.1	-22.2*	1.3	-1.7	-7.4
CN(C)C(=O)C[C@H]1CC[C@@H]2[C@H](COC[C@@H](O)CN2CC2CCCC2)O1	.	0.9	-12.5	4.4	20.2
NNC(=O)c1ccc(COc2ccc3ccccc3c2)o1	-4.6	-24.6*	.	5.1	-17.4
CN1CCN(S(=O)(=O)c2cccs2)CC1	3.9	16.4	-1.8	-0.1	-14.0
C[C@@H]1CCCCO[C@H](CN(C)CC2CCCCC2)[C@@H](C)CN([C@H](C)CO)C(=O)c2cc(NC(=O)CCCCCC(=O)Nc3ccccc3N)ccc2O1	.	0.4	.	.	.
C[C@H](CO)N1C[C@H](C)[C@H](CN(C)CC2CC2)Oc2ccc(NC(=O)CCN3CCOCC3)cc2CC1=O	.	-0.5	-2.1	1.4	8.0
CN(C)C(=O)c1ccc(-c2ccc([C@H]3[C@H](CO)N4CCCCN(C(=O)C5CC5)C[C@@H]34)cc2)cc1	.	1.7	-3.4	1.0	-18.9
Cc1ccc(NC(=O)c2nnn(CC(=O)Nc3ccccc3)c2N)cc1C	12.3	.	.	.	.
Cc1noc(C)c1COc1cccc(C(=O)Nc2ccc3c(c2)OCO3)c1	-0.6	-17.4	1.3	-0.5	-10.6
CCc1ccc2c(c1)C(NC(C)=O)C(=O)N2CCN1CCOCC1 (centres undefined)	-1.7	19.4	16.3	53.8*	31.8
CC(C)NC(=O)c1ccc2c3n(nc2c1)-c1ccc(Cl)cc1CO3	.	4.6	-1.9	-2.8	5.5
